A short description of experiment [1]: A549 cell viability effects, profiling panel, calcein-AM fluorescence, 48 h, basal (AID 1162). Also: test concentration not given here. Particulars: higher = more signal.
Experiment [2] in a line: adipocyte viability effects, profiling panel, cell-based, 3T3-L1 adipocytes, calcein-AM fluorescence, 48 h, basal (AID 1163). Also: test concentration not given here. Particulars: 3T3-L1 adipocytes viability, higher = more signal.
Experiment [3] in a line: HepG2 cell viability effects, profiling panel, calcein-AM fluorescence, 48 h, basal (AID 1164). Also: test concentration not given here. The conditions noted are these: higher = more signal.
A short description of experiment [4]: MM1S cell viability effects, profiling panel, calcein-AM fluorescence, 48 h, basal (AID 1165).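 Also: viability of MM1S multiple myeloma cells under basal unstimulated conditions; test concentration not given here.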 Particulars: higher = more signal.
Experiment [5] is described as follows: basal RPMI8226 viability, no added stimulus, profiling panel, cell-based, calcein-AM fluorescence, 48 h, PK04 Diversity Set (AID 1166).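 Also: cells grown under basal conditions without added stimulus; test concentration not given here.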 The conditions noted are these: RPMI8226 myeloma viability, higher = more signal.
Experiment [6] is described as follows: basal HepG2 mitochondrial membrane potential changes, profiling panel, cell-based, JC-1 fluorescence, 24 h, 100 nL compound (AID 1167). Also: test concentration not given here. Particulars: higher = more signal.
Experiment [7] is described as follows: basal 3T3-L1 adipocyte mitochondrial potential changes, profiling panel, cell-based, JC-1 fluorescence, 3T3-L1 adipocytes, 24 h, 100 nL compound (AID 1168). Also: test concentration not given here. The conditions noted are these: JC-1 mitochondrial fluorescence, higher = more signal, called active from +8 up or from −8 down.
Experiment [8] is described as follows: basal RPMI8226 mitochondrial membrane potential changes, profiling panel, cell-based, JC-1 fluorescence, 24 h, 100 nL compound (AID 1169). Also: test concentration not given here. The conditions noted are these: RPMI8226 myeloma, JC-1 mitochondrial potential fluorescence, higher = more signal.
Experiment [9] in a line: basal MM1S mitochondrial membrane potential changes, profiling panel, cell-based, JC-1 fluorescence, 24 h, 100 nL compound (AID 1170). Also: test concentration not given here. Particulars: higher = more signal.
Experiment [10] can be described thus: A549 lung cancer cell viability effects, profiling panel, resazurin fluorescence, 24 h, PK04 Diversity Set (AID 1171). Also: test concentration not given here. Particulars: higher = more signal, called active from +8 up or from −8 down.
Experiment [11] in a line: HepG2 liver cancer cell viability effects, profiling panel, resazurin fluorescence, 24 h, PK04 Diversity Set (AID 1172). Also: test concentration not given here. The conditions noted are these: higher = more signal. (In general: Alamar Blue is a resazurin reagent that responds to reducing activity.)
Experiment [12] in a line: basal S. cerevisiae growth modulation, no modifier, primary screen, OD600, strain BY4716, 24 h, basal condition (AID 1173). The conditions noted are these: OD600, 24 h, higher = more signal, called active from +8 up or from −8 down.
Experiment [13] in a line: MM1S myeloma cell viability, profiling panel, resazurin fluorescence, basal, 24 h, PK04 Diversity Set (AID 1174). Also: test concentration not given here. Particulars: higher = more signal, called active from +8 up or from −8 down.
The target in experiment [14] is Dihydroorotate dehydrogenase (quinone), mitochondrial (Plasmodium falciparum (isolate 3D7)) (UniProt Q08210). As to the kind of experiment: PfDHODH enzyme inhibitors, primary screen, biochemical, C-terminal His tag, absorbance 600 nm (AID 1175).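 Also: recombinant parasite enzyme with a five histidine tag at its C terminus; test concentration not given here.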 Particulars: DCIP absorbance 600 nm, higher = more signal, called active from +8 up or from −8 down.
Dihydroorotate dehydrogenase (quinone), mitochondrial (Plasmodium falciparum (isolate 3D7)), sequence (Q08210 whole entry, looked up): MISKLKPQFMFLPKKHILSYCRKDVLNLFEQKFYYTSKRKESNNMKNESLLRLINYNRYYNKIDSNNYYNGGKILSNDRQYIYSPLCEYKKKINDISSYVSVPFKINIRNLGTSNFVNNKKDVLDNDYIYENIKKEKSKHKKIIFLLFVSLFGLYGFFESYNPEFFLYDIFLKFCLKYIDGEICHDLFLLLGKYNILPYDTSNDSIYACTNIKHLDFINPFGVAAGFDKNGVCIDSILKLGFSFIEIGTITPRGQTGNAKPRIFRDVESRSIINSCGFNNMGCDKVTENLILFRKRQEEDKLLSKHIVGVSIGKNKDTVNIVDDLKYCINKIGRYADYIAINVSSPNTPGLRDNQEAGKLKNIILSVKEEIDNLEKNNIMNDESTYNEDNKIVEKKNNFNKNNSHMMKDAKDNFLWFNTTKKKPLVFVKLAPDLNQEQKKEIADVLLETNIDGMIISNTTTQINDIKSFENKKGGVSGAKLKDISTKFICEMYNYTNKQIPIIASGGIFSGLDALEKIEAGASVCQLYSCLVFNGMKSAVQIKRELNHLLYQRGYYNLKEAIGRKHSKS
Experiment [15] is described as follows: P. aeruginosa biofilm formation inhibitors, primary screen, strain PAO1, LB-PBS medium, absorbance 600 nm (AID 1176). Also: test concentration not given here. Particulars: P. aeruginosa PAO1 growth/biofilm, A600, 12 h; higher = more signal.
Experiment [16] in a line: S. cerevisiae RM11-1a growth modifiers, primary screen, strain RM11-1a, OD600, basal, 24 h (AID 1177).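 Also: cultures grown under basal conditions with no added stressor; test concentration not given here.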 The conditions noted are these: OD600, 24 h, higher = more signal, called active from +8 up or from −8 down.
Experiment [17] is described as follows: E. coli acrAB mutant growth effects, primary screen, E. coli filamentation inducers, strain DRC39, OD650, 24 h (AID 1178).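 Also: growth measured as culture turbidity by optical density at 650 nm; test concentration not given here.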 Particulars: higher = more signal, called active from +8 up or from −8 down.
A short description of experiment [18]: E. coli acrAB mutant growth effects, primary screen, E. coli filamentation inducers, strain DRC39, OD650, 48 h (AID 1179).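 Also: screen aims at cell division blockers that make cells filament.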 The conditions noted are these: E. coli DRC39 delta-acrAB growth, higher = more signal, called active from +8 up or from −8 down.
Experiment [19] can be described thus: RPMI8226 myeloma cell viability, profiling panel, resazurin fluorescence, basal, 24 h, PK04 Diversity Set (AID 1180).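 Also: RPMI8826 multiple myeloma cell line at 5000 cells per well; test concentration not given here.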 Particulars: higher = more signal.
Experiment [20] addresses E3 ubiquitin-protein ligase XIAP (Homo sapiens) (UniProt P98170). Description: XIAP binders, primary screen, biophysical, small-molecule microarray, fluorescence 635 nm (AID 1181).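 Also: score merges 667 nm emission and signal to noise over triplicate slides.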 Particulars: small-molecule microarray binding, higher = more signal.

Structures are written as SMILES. Calls of active or inactive are those of the source. Unless noted, no rule for the calls is given here.

E3 ubiquitin-protein ligase XIAP (Homo sapiens), sequence (P98170 whole entry, looked up): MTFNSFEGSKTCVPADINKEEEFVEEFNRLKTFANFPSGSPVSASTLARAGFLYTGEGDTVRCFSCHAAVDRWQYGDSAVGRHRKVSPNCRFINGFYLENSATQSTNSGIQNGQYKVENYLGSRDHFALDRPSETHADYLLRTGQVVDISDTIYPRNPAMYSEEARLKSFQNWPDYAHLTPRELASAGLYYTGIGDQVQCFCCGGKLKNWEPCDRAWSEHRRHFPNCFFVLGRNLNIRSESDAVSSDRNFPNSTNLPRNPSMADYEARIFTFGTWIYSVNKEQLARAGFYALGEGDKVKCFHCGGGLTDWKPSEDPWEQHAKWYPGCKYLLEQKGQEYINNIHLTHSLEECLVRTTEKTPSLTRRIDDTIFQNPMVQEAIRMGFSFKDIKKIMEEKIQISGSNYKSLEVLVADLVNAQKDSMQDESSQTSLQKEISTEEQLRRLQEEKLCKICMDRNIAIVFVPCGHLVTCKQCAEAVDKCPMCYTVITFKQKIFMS

For the molecule `CCOC(=O)C1=C[C@@H](c2ccccc2)N(S(=O)(=O)c2ccc(C)cc2)[C@H]1c1cccc(Cl)c1`, the z-score in experiment [1] was -1.17; in experiment [2], 0.452; in experiment [3], -1.71; in experiment [4], -1.33; in [5] it was -1.48; in [6], 2.04. In addition, the z-score in experiment [7] is -0.591 (inactive); in experiment [8], 0.754; in experiment [9], 0.648; in experiment [10], 0.776 (inactive); in experiment [11] it was -0.663; in experiment [12], 1.7 (inactive). The z-score in experiment [13] is -0.848 (inactive); in experiment [15], -0.169 (inactive); in [16], 2.1 (inactive); in experiment [17], -0.823 (inactive); in experiment [18], -0.777 (inactive); in experiment [19], -1.64. Moreover, the composite z-score was -0.184 (inactive) in experiment [14] and -0.221 in [20].
Turning to `CC(C)(C)N1CC=CC23O[C@@H]4C=CCOC(=O)[C@@H]4[C@H]2C(=O)N(CCCO)[C@@H]3C1=O` (stereo not given in full), the z-score was 0.495 in [1]; 1.55 in experiment [2]; -0.0446 in experiment [3]; 0.656 in experiment [4]; -0.664 in [5]; -0.57 in experiment [6]. In addition, the z-score in experiment [7] is -0.272 (inactive); in experiment [8], -0.379; in [9], 0.745; in experiment [10] it was -0.89 (inactive); in experiment [11], -0.922; in experiment [12], 0.114 (inactive). The z-score was -1.27 (inactive) in [13]; -0.317 (inactive) in [15]; 0.297 (inactive) in experiment [16]; -1.04 (inactive) in experiment [17]; -0.955 (inactive) in experiment [18]; -0.808 in experiment [19]. Further, the results for the composite z-score in experiment [14] and in [20] were -0.257 (inactive) and 0.55, respectively.
For the molecule `CC(C)(C)OC(=O)CC[C@@]1(C(=O)O)N=C(c2ccc(OCCCO)cc2)O[C@@H]1c1ccccc1`, the z-score is -0.662 in [1]; -0.982 in [2]; -0.289 in experiment [3]; -0.764 in experiment [4]; 0.335 in [5]; -0.602 in experiment [6]. The z-score in experiment [7] is -0.445 (inactive); in experiment [8] it was 0.855; in experiment [9] it was -0.939; in experiment [10], 0.477 (inactive); in experiment [11], 0.0648; in experiment [12], 0.313 (inactive). In addition, the z-score in experiment [13] is 0.0375 (inactive); in experiment [15] it was -0.043 (inactive); in experiment [16], 1.4 (inactive); in [17], 0.0847 (inactive); in experiment [18], -0.202 (inactive); in [19], 0.56. Further, the composite z-score in experiment [14] is 0.904 (inactive); in [20], -0.0918.
On to `CCCc1cccc(=O)o1`, for which the z-score in [1] was -0.996; in [2], 0.369; in experiment [3], -0.133; in [4], 0.25; in experiment [5], -0.316; in experiment [6], -0.147. For the same molecule, the z-score was 0.72 (inactive) in experiment [7]; -0.417 in experiment [8]; -0.773 in experiment [9]; 0.366 (inactive) in experiment [10]; 0.866 in experiment [11]; 0.68 (inactive) in experiment [12]. Moreover, the z-score in experiment [13] is 0.821 (inactive); in experiment [15], 0.353 (inactive); in experiment [16], -0.243 (inactive); in [17], -0.161 (inactive); in experiment [18], 0.846 (inactive); in [19] it was 0.819. The figures for the composite z-score in experiment [14] and in [20] were -0.661 (inactive) and -0.0721, respectively.
Take `COc1ccc([Si](C)(C)[C@H]2[C@H](CCO)O[C@@]3(C(=O)N(Cc4cccc(N5CCCCC5=O)c4)c4ccccc43)[C@@H]2C)cc1`: the z-score in experiment [1] is -1.38; in [2], -0.865; in experiment [3] it was -4.36; in experiment [4] it was -2.73; in [5], -4.35; in experiment [6] it was -1.59. For the same molecule, the z-score in experiment [7] is 0.0395 (inactive); in [8], -1.1; in experiment [9], -2.09; in [10] it was -2.95 (inactive); in experiment [11], -4.02; in experiment [12], -0.732 (inactive). The z-score in [13] was -7.24 (inactive); in [15], 0.969 (inactive); in [16], 4.44 (inactive); in [17], 1.83 (inactive); in [18], 1.26 (inactive); in experiment [19] it was -4.57. Moreover, the composite z-score is -2.94 (inactive) in [14] and -0.031 in experiment [20].
For `COC(=O)C1(Cc2ccccc2)C=C2C(=C(c3ccccc3)C(=O)C2C)CN1` (stereo not given), the z-score in [1] was -0.874; in experiment [2], 0.24; in [3] it was -0.515; in [4] it was -0.451; in experiment [5], -0.91; in experiment [6], -0.832. The z-score in experiment [7] is -1.12 (inactive); in experiment [8], 0.213; in experiment [9], -0.291; in experiment [10], -0.358 (inactive); in experiment [11], -1.33; in experiment [12], 0.369 (inactive). Further, the z-score in experiment [13] was -2.99 (inactive); in experiment [15], 1.04 (inactive); in [16], 0.109 (inactive); in experiment [17], -1.25 (inactive); in [18], -0.628 (inactive); in experiment [19], -1.78. Besides, the composite z-score is -1.03 (inactive) in [14] and -0.217 in experiment [20].
In the case of `C=CCNC(=O)[C@@H]1[C@H]2C(=O)O[C@H](c3ccccc3)[C@H](c3ccccc3)N2[C@H](c2ccc(OCCO)cc2)[C@@]12C(=O)N(C(=O)OCCOC)c1ccc(C#CC3=CCCCC3)cc12`, the z-score was -0.549 in experiment [1]; -0.354 in experiment [2]; 0.0468 in [3]; -1.45 in experiment [4]; -1.59 in experiment [5]; -0.893 in experiment [6]. In addition, the z-score in [7] was -0.0381 (inactive); in experiment [8], -0.814; in [9], -1.57; in experiment [10], -1.01 (inactive); in experiment [11] it was -0.344; in experiment [12] it was 1.83 (inactive). Also, the z-score is -0.897 (inactive) in experiment [13]; 2.17 (inactive) in experiment [15]; 2.57 (inactive) in experiment [16]; -0.713 (inactive) in experiment [17]; -0.206 (inactive) in experiment [18]; -1.66 in experiment [19]. Besides, the composite z-score was -1.47 (inactive) in [14] and -0.426 in experiment [20].
In the case of `CC1CC/C=C\[C@H]2OC34C=CCN(CCN5CCOCC5)C(=O)[C@H]3N(CCO)C(=O)[C@@H]4C2C(=O)O1` (stereo not given in full), the z-score in experiment [1] was -0.507; in [2], 1.44; in [3], -0.186; in experiment [4], 0.237; in [5], 0.143; in [6], -0.382. For the same molecule, the z-score in [7] was -0.533 (inactive); in experiment [8] it was 0.673; in experiment [9], 0.671; in [10], -0.451 (inactive); in [11] it was 0.106; in experiment [12], -0.158 (inactive). Moreover, the z-score is 0.322 (inactive) in experiment [13]; 0.826 (inactive) in [15]; -0.585 (inactive) in [16]; -0.0987 (inactive) in experiment [17]; -0.557 (inactive) in [18]; 0.119 in [19]. The composite z-score in experiment [14] was -0.4 (inactive); in experiment [20] it was -0.128.
`COC(=O)[C@@]1(Cc2ccc(OC)cc2)[C@H]2c3cc(C(=O)N4CCCC4)n(CCc4cc5ccccc5[nH]4)c3C[C@H]2CN1C(=O)c1ccccc1`: the z-score in experiment [1] was -0.596; in [2], -0.0596; in experiment [3], 0.471; in experiment [4], -0.574; in experiment [5], -1.84; in experiment [6] it was 0.877. Besides, the z-score in [7] was -0.538 (inactive); in [8] it was -0.922; in [9], -1.1; in experiment [10], -0.0485 (inactive); in [11], -0.406; in experiment [12], 1.3 (inactive). Further, the z-score in experiment [13] was -1.24 (inactive); in experiment [15], 0.756 (inactive); in experiment [16] it was 1.03 (inactive); in experiment [17] it was 0.009 (inactive); in experiment [18], -0.655 (inactive); in [19], -0.818. The figures for the composite z-score in [14] and in experiment [20] were 0.203 (inactive) and -0.0685, respectively.

The record behind these values is PubChem BioAssay.
